# Source: PubChem BioAssay
# Rv3671c inh = Rv3671c serine protease inhibitors, primary screen, biochemical, fluorescence polarization, M. tuberculosis H37Rv; inhibition, % at 5.96 µM; 320,000 compounds, 0.048% hits; P9WHR9; AID 2606, 2010; in the data active = inhibition above about 38%;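 note: extracellular domain of Rv3671c used as enzyme; 0% = enzyme with DMSO and 100% = no enzyme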
# Mtb UGM inh = M. tuberculosis UGM enzyme inhibitors, primary screen, biochemical, fluorescence polarization, single point | UDP-galactopyranose mutase (Mycobacterium tuberculosis (strain ATCC 25618 / H37Rv)), … | purified UGM, fluorescence polarization probe displacement | 320,000 compounds, 0.06% hits | AID 504406, 2011 | inhibition, % at 10 µM; in the data active = inhibition above about 10%, passing the limit was not always enough
# RecA intein inh = Mtb RecA intein splicing inhibitors, primary screen, biochemical, fluorescence, HTS; 290,000 compounds, 0.75% hits; inhibition, % (test concentration not listed); cell-free RecA intein splicing; AID 2221, 2009; in the data active = inhibition above about 30%;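 note: 0% = vehicle wells and 100% = reference inhibitor control wells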
# Target sequence (P9WHJ3 whole entry, looked up): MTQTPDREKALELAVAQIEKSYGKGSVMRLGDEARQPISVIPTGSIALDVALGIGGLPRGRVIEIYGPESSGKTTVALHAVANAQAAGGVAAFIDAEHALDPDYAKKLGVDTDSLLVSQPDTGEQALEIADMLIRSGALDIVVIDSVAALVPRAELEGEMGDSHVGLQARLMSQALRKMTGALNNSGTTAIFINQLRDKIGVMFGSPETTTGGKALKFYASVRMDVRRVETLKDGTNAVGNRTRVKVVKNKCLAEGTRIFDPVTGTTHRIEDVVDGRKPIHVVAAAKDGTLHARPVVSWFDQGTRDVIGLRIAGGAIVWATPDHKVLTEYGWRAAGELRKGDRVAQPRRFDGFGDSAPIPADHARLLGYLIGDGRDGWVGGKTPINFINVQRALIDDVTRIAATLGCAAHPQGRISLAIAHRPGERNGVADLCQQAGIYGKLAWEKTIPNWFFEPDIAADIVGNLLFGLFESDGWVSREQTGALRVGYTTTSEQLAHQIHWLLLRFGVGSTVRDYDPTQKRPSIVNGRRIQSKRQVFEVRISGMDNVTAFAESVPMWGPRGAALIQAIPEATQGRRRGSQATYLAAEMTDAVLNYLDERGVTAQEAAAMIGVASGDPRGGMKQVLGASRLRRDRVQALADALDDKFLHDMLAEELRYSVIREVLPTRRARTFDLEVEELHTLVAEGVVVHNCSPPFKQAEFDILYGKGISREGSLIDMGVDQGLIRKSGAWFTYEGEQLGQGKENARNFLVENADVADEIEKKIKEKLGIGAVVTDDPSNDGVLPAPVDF
# BH1578 lux ind = inducers of Vibrio cholerae quorum light production without autoinducers, primary screen, BH1578 luxS cqsA deficient, single point; V. cholerae BH1578 lux reporter, luminescence, 6 h; activation, % at 18.7 µM; 350,000 compounds, 0.16% hits; AID 588436, 2011; in the data active = activation mostly above about 9.7%, no sharp cut-off
# FBA Mtb inh = Mtb FBA enzyme inhibitors, primary screen, biochemical, fluorescence, strain H37Rv; 360,000 compounds, 2.3% hits; Fructose-bisphosphate aldolase (Mycobacterium tuberculosis (strain ATCC 25618 / H37Rv)), …; purified M. tuberculosis FBA, fluorescence read-out; inhibition, % at 1 µM; in the data active = inhibition above about 27%;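 note: 0% = vehicle and 100% = reference inhibitor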
# GDH-TPI counter = GDH-TPI coupling enzyme inhibitors, primary screen, artefact control for M. tuberculosis FBA inhibitor project, biochemical, absorbance, full deck | GDH-TPI coupled enzyme counterscreen, NADH absorbance | inhibition, % at 4.8 µM | 360,000 compounds, 1.2% hits; in the data active = inhibition above about 30%;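 note: 0% = DMSO wells and 100% = wells lacking the enzyme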
# * hit, by the source's call; i = inactive; nt = no result shown; + = active, no number. This is a sample that favours compounds with a hit; in the whole collection about 4.1% have one here.
SMILES,Rv3671c inh,Mtb UGM inh,RecA intein inh,BH1578 lux ind,FBA Mtb inh,GDH-TPI counter
Cc1ccc2[nH]c(O)c(N=NC(N)=S)c2c1,0,2,4,0,-7,38*
O=c1oc2ccc(Cl)cc2nc1/C=C(\O)c1ccco1,1,-1,-2,0,-2,37*
CCN(CC)c1ccc(/C=C2\C(=O)NC(=O)N(Cc3ccco3)C2=O)cc1,-18,-2,-1,i,-10,31*
CN(C)S(=O)(=O)c1ccc(Cl)c(NC(=O)CNC2(C)CCS(=O)(=O)C2)c1 (configuration not stated),6,1,nt,i,0,11
COc1cccc(CNS(=O)(=O)c2c(C)nc3scc(C)n3c2=O)c1,-1,2,0,0,18,21
CCc1nc2ccc(C(=O)Nc3ccc4c(c3)OCC(=O)N4)cn2c1N(C)Cc1nccn1C,nt,nt,nt,i,-2,6
Cc1c(NC(=O)C(C)OC(=O)CCOc2ccccc2)c(=O)n(-c2ccccc2)n1C (configuration not stated),-2,2,0,2,0,-3
COc1ccc(S(=O)(=O)N2CCCCCC2)cc1C(=O)Nc1cc(C)ccn1,-12,-2,nt,-6,3,5
Cc1cc(C)cc(Cn2c3ccc(NC(=O)NCc4ccc(F)cc4)cc3c(=O)n2C)c1,nt,nt,nt,i,133*,8
CCn1c(-c2ccccc2)c(C(=O)O)c2ccccc21,-10,1,1,0,28*,-1
Cc1cc(=O)oc2c3c(cc(OCC(=O)NCCN4CCOCC4)c12)OC(C)(C)CC3,4,1,nt,0,191*,17
O=C(Nc1cccc(F)c1)/C(=C\c1ccco1)NC(=O)c1ccco1,2,2,1,0,0,39*
COc1ccc(C(=O)N/C(=C\c2cn(C)c3ccccc23)C(=O)N2CCOCC2)cc1,-10,1,-2,0,2,32*
CCN(CC(=O)Nc1ccc(NC(C)=O)cc1)C(=O)CN1C(=O)NC(C)(c2ccc3ccccc3c2)C1=O (configuration not stated),nt,nt,nt,0,5,-3
C/C(=N\Nc1ccc(Cl)c(C(=O)O)c1)c1ccccn1,1,1,-3,0,1,37*
COc1ccc(NC(=O)CN(C)CC(=O)N2CC(=O)Nc3ccccc32)cc1,5,-1,nt,i,-1,-1
CN(CCO)C(=O)c1nc[nH]c1C(=O)N1CCN(C(=O)OC(C)(C)C)CC1,nt,nt,nt,0,-1,-3
Nc1c(S(=O)(=O)c2cccc(Cl)c2)c2nc3ccccc3nc2n1CCN1CCOCC1,2,-1,-9,i,8,13
COC(=O)CCCC1=CC2=C(c3ccccc3)C(=O)C(C)(OC(=O)C3CCCC3)C(=O)C2=CN1CCCCO (configuration not stated),-4,0,39*,5,2,-7
Cc1nc(-c2ccncc2)sc1C(=O)Nc1ccc(Br)cc1,1,0,3,i,-4,-3
CCCNC(=O)C1(C)CCN(CCC(=O)c2ccc(Br)cc2)C1 (configuration not stated),nt,nt,nt,-1,-2,7
C/C(=N\NC(=O)c1ccc2c(c1)OCO2)c1ccc(NS(C)(=O)=O)cc1,-1,2,0,0,-4,36*
Cc1ccc(-c2cc(-c3ccco3)c(C#N)c(=O)[nH]2)cc1,1,0,-33,-1,124*,26
N#CCSc1nc(-c2ccccc2)cs1,7,0,-2,-1,0,3
CNc1oc(/C=C/c2ccccc2)nc1C#N,-4,3,-39,0,+,38*
CSc1ccc(NC(=O)C2(C)CCN2C(=O)c2cc(C)n(C)n2)cc1 (configuration not stated),nt,nt,nt,0,-1,0
O=C(c1cccs1)c1no[n+]([O-])c1C(=O)c1cccs1,1,11*,5,i,-2,2
O=C(Nc1ccc(N2CCN(C(=O)c3ccc(Cl)cc3)CC2)cc1)c1cccnc1,2,0,-1,0,2,1
Cc1cc(C)c2c(n1)nn1c(NCCN3CCOCC3)cc(C)nc21,-1,-5,-51,2,+,10
COc1ccc(C(=O)N/C(=C\c2ccc3c(c2)OCO3)C(=O)Nc2cccc(C(=O)O)c2)cc1,-8,-1,0,-1,3,21
